# Measurements as given in ChEMBL document CHEMBL1157539, “Thousands of chemical starting points for antimalarial lead identification” (Nature, 2010).
# Tested on: Plasmodium falciparum
# Test: GSK_TCMDC: Inhibition of Plasmodium falciparum 3D7 in whole red blood cells, using parasite LDH activity as an index of growth. Test compounds present at 2uM
# Assay type: functional
row,SMILES,Inhibition
1,COc1ccc(-c2ccc(NC(=O)c3cccc(Cl)c3)c(F)c2)cc1CN1CCCN(C)CC1.O=C(O)C(F)(F)F,100%
2,Br.CC(CCON1C(N)=NC(N)=NC1(C)C)c1ccc(Cl)c(Cl)c1 (stereo unspecified),98%
3,O=C1Nc2cccc3c2C1(CCCCCN1CCC(c2c[nH]c4ccncc24)CC1)CCC3 (stereo unspecified),95%
4,COc1cc(C(F)(F)F)c2cc(CNCCCNc3nc4ccccc4[nH]3)[nH]c2c1,100%
5,CN1CCC(N2CCN(c3ccc4c(=O)nc(CCc5cccc(F)c5F)n(CC(=O)N(C)Cc5ccc(-c6ccc(C(F)(F)F)cc6)cc5)c4n3)CC2)CC1.O=C(O)C(O)C(O)C(=O)O,100%
6,Oc1ccc(CCNCc2ccc(OCc3ccccc3)c(OCc3ccccc3)c2)cc1,88%
7,CC[C@H](C)CNC(=O)c1cncc(-c2ccc(CNCCOc3ccccc3)cc2)c1.O=C(O)C(F)(F)F,90%
8,COc1cc(NC(=O)c2cccc([N+](=O)[O-])c2)cc(S(=O)(=O)c2ccc(Cl)cc2)c1,88%
9,O=C(N[C@@H](Cc1ccccc1)[C@H](O)CNCCC(F)(F)F)c1cccc(OCC2CC2)c1,98%
10,CCN1CCC(NCc2ccc(-c3ccc(Cl)s3)cc2)CC1,96%
11,O=C(Nc1cccc(CN2CCCN(Cc3ccc(O)cc3)CC2)c1)c1ccc2ccccc2c1.O=C(O)C(F)(F)F,100%
12,Br.Oc1ccc(CCNCCCCCCNCCc2ccc(Br)cc2)cc1O,99%
13,CC(=O)Nc1ccc2[nH]cc(C3CCN(CC4CCN(C(=O)/C=C/c5ccc(Cl)c(Cl)c5)CC4)CC3)c2n1,100%
14,Cc1ccc(Nc2nc(C)cc(N3CCN(c4ccccc4)CC3)n2)cc1,93%
15,NS(=O)(=O)c1cccc(Nc2nccc(-c3c(-c4cccc(NC(=O)c5c(F)cccc5F)c4)nn4ccccc34)n2)c1,98%
16,Br.CCCOc1ccc(CCCON2C(N)=NC(N)=NC2(C)C)cc1,95%
17,Cc1nn(-c2cccc(Cl)c2)c2c1C(C(=O)c1ccc3c(c1)OCO3)CC(=O)N2 (stereo unspecified),98%
18,CC(C)c1ccc(NC(=O)NCCCC2CCCN(CCCCCNC(=O)/C=C/c3ccc(Cl)c(Cl)c3)C2)cc1 (stereo unspecified),90%

row,SMILES,Inhibition
1,CCN1CCC(N(Cc2ccc(-c3ccc(C(F)(F)F)cc3)cc2)C(=O)Cn2c(CCc3cccc(F)c3F)cc(=O)c3cn(C)nc32)CC1.O=C(O)C(O)C(O)C(=O)O,95%
2,COc1cc(Cc2cnc(N)nc2N)c2c(c1OC)OC(C)C=C2 (stereo unspecified),87%
3,CCCC(CNCc1ccc(Cl)c(C(F)(F)F)c1)CNc1nc2cnccc2[nH]1.Cl (stereo unspecified),99%
4,CC(C)c1cc(C(=O)N[C@@H](Cc2ccccc2)[C@H](O)CNC2CCCCC2)cc(N2CCCC2=O)c1,100%
5,CC1CCC(C(C)C)C(OC(=O)CSc2nnc3c(n2)[nH]c2ccccc23)C1 (stereo unspecified),88%
6,Cc1cc(C)cc(OCC(O)CN(Cc2cc(Cl)cc(Cl)c2)C(=O)Nc2ccc([N+](=O)[O-])cc2)c1 (stereo unspecified),95%
7,COc1ccc(C2CCN(C#N)C2)cc1OC1CCCC1 (stereo unspecified),100%
8,COc1ccc(-n2cc(CNCCCn3ccnc3)c(-c3cccc(F)c3)n2)cc1,98%
9,COc1cccc2cc(C(=O)N[C@@H](CC(C)C)C(=O)Nc3cc(F)ccc3Br)oc12,87%
10,COc1cc2nc(NCCCN3CCCCC3)nc(NCc3ccccc3)c2cc1OC,100%
11,CC1(C)[C@H]2CC[C@@H](CNc3nc(NCC(=O)Nc4ccc5ccccc5c4)nc(N4CCC(N5CCCC5)CC4)n3)[C@@H]1C2,93%
12,Cc1cc(=NN=Cc2ccccn2)c2cc(F)ccc2[nH]1,100%
13,O=C(NCc1ccccc1)NC(CCCN1CCC(Oc2cccc(Cl)c2)CC1)c1ccc(Cl)c(Cl)c1 (stereo unspecified),81%
14,O=C(O)C(F)(F)F.OCC1CCN(Cc2ccc(-c3ccc(-c4nc5cc(C(F)(F)F)ccc5[nH]4)s3)cc2)CC1,100%
15,Br.Cc1cc(Br)c(OCCCON2C(=N)N=C(N)NC2(C)C)c(Br)c1,95%
16,CC(C)CNCc1cccc(-c2cccc(CN(CCCN3CCN(C)CC3)C(=O)NC3CCCCC3)c2)c1.O=C(O)C(F)(F)F,100%
17,O=[N+]([O-])c1ccc2ncnc(Nc3ccc(F)c(Cl)c3)c2c1,100%
18,Cc1cccc2nc(-c3cccc(-c4ccc(CN5CCC(C(N)=O)CC5)cc4)c3)[nH]c12.O=C(O)C(F)(F)F,89%
